Values joined by “and” are separate entries in the source; they are usually repeats but may differ in a detail not shown here. Equal values may be shown once. The source holds several records for some structures; these can differ, active in one and inactive in another. Active and inactive are the calls of the source. The calls were made as follows: active = hit-call score of the fitted dose curve at least 0.9, where 1 is the maximum; inactive = score below 0.9.

This note sets out measurements from PubChem BioAssay (EPA / NIEHS).

The target in assay [1] is Aryl hydrocarbon receptor (Homo sapiens) (UniProt P35869). As to the kind of experiment: ATG_Ahr_CIS: Attagene CIS-FACTORIAL HepG2 Assay for human Aryl Hydrocarbon Receptor (Ahr) (AID 2282930). The conditions noted are these: HepG2 AhR cis-factorial reporter transcription; actives raise or lower the signal. In a few lines: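 HepG2 cells transiently transfected with cis-element-driven multiplexed reporter units; endogenous AhR activity read as reporter mRNA 24 h after dosing, via RT-PCR, 6-FAM labelling, HpaI digestion and capillary electrophoresis. Bidirectional fit relative to DMSO.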

Assay [2] can be described thus: ATG_AP_1_CIS: Attagene CIS-FACTORIAL HepG2 Assay for human Activator Protein 1 (AP-1) (AID 2282931). The conditions noted are these: HepG2 Attagene cis-factorial AP-1 reporter mRNA; actives raise or lower the signal. Summed up: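 Transient MRTU transfection of HepG2 → 24 h chemical treatment → RNA isolation, RT-PCR, 6-FAM labelling, HpaI digest → capillary electrophoresis. Fit: bidirectional, DMSO negative control.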

The nature of assay [3]: ATG_AP_2_CIS: Attagene CIS-FACTORIAL HepG2 Assay for human Activator Protein 2 (AP-2) (AID 2282932). The settings on record: HepG2 AP-2 cis-reporter, Attagene transcription factor profiling; actives raise or lower the signal. In a few lines: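 Multiplexed mRNA reporter assay in HepG2: cis-regulated units report endogenous factor activity after 24 h treatment. Fluorescence from capillary electrophoresis of RT-PCR products gives the signal, with DMSO as baseline.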

A short description of assay [4]: ATG_BRE_CIS: Attagene CIS-FACTORIAL HepG2 Assay for human Bone Morphogenetic Protein (BMP) Response Element (BRE) (AID 2282933). The settings on record: HepG2 BMP response element reporter, Attagene transcription factor profiling; actives raise or lower the signal. Summed up: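 Endogenous transcription factor activity read in transiently transfected HepG2 cells after 24 h chemical exposure. Bidirectional curve fitting against DMSO; readout is reporter transcript level by RT-PCR with capillary electrophoresis of labelled products.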

Assay [5] addresses Retinoic acid receptor alpha (Homo sapiens) (UniProt P10276). As to the kind of experiment: ATG_DR5_RAR_CIS: Attagene CIS-FACTORIAL HepG2 Assay for human Retinoic Acid Receptor Alpha (RARE), DR5 submotif (AID 2282934).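 As to AC50: reporter responds to endogenous RAR alpha beta and gamma in HepG2 not RARA alone.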 The conditions noted are these: HepG2 Attagene cis-factorial RARE DR5 reporter, mRNA; actives raise or lower the signal. In a few lines: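 HepG2 cells transiently transfected with multiplexed reporter units; DR5 cis-element drives reporter through endogenous transcription factors. After 24 h dosing, reporter mRNA quantified by RT-PCR, fluorescent labeling, HpaI digestion and capillary electrophoresis; bidirectional fitting versus DMSO.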

Assay [6] addresses Transcription factor E2F1 (Homo sapiens) (UniProt Q01094). As to the kind of experiment: ATG_E2F_CIS: Attagene CIS-FACTORIAL HepG2 Assay for human E2F Transcription Factor 1 (AID 2282935). The settings on record: HepG2 Attagene cis-reporter, E2F reporter RNA transcripts; actives raise or lower the signal. Summed up:
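Measures reporter transcript levels via RT-PCR with capillary electrophoresis detection in HepG2 cells harboring cis-regulated reporter units; 24 h post-dose; bidirectional curve fitting with DMSO as baseline.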

The nature of assay [7]: ATG_E_Box_CIS: Attagene CIS-FACTORIAL HepG2 Assay for human Enhancer Box (E-box) (AID 2282936). The conditions noted are these: HepG2 E-box cis-reporter transcription, actives raise or lower the signal. In a few lines:
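First, HepG2 cells receive multiple cis-regulated reporter constructs by transient transfection. Next, chemicals are applied for 24 h. Finally, reporter mRNA is quantified via RT-PCR and capillary electrophoresis, with DMSO as baseline.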

Assay [8] in a line: ATG_M_61_CIS: Attagene CIS-FACTORIAL HepG2 Assay for M61 Transcription Factor (Internal Marker) (AID 2282937). The conditions noted are these: HepG2 Attagene CIS-FACTORIAL M61 internal marker reporter; actives raise or lower the signal. Summed up:
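Human liver HepG2, transient MRTU transfection (cis promoter elements), 24 h compound. Total RNA → oligo(dT) RT → PCR → FAM label → HpaI → CE. Internal background marker; bidirectional fitting, DMSO = baseline.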

Assay [9] can be described thus: ATG_EGR_CIS: Attagene CIS-FACTORIAL HepG2 Assay for human Early Growth Response 1 (EGR1) (AID 2282938). The conditions noted are these: HepG2 Attagene CIS-FACTORIAL EGR reporter mRNA; actives raise or lower the signal. In a few lines: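 Transient transfection of human HepG2 with multiple cis-regulated reporter units, chemical exposure 24 h, total RNA isolated. Reverse transcription, PCR, fluorescent labelling and capillary electrophoresis quantify reporter transcripts; activity fitted bidirectionally against DMSO.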

Assay [10] is described as follows: ATG_M_19_CIS: Attagene CIS-FACTORIAL HepG2 Assay for M19 Transcription Factor (Internal Marker) (AID 2282939). The conditions noted are these: HepG2 Attagene CIS-FACTORIAL M19 internal marker reporter; actives raise or lower the signal. In a few lines:
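Internal marker readout, fitted in both directions against DMSO, from HepG2 cells carrying transfected cis-element reporter constructs; RT-PCR and capillary electrophoresis of reporter mRNA after 24 h exposure.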

Chain of Transcription factor E2F1 (Homo sapiens) (Q01094 whole entry, looked up): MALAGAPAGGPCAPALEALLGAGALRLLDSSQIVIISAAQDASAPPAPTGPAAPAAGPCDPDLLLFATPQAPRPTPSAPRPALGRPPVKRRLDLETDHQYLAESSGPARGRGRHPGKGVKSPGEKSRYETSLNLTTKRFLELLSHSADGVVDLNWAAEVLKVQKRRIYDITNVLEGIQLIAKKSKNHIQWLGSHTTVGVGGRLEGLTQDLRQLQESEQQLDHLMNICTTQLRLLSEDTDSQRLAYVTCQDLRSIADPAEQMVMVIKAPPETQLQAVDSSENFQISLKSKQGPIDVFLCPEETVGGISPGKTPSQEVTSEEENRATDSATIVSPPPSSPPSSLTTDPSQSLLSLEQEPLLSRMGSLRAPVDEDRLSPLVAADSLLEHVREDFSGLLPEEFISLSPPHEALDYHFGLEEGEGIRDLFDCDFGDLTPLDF
Chain of Retinoic acid receptor alpha (Homo sapiens) (P10276 whole entry, looked up): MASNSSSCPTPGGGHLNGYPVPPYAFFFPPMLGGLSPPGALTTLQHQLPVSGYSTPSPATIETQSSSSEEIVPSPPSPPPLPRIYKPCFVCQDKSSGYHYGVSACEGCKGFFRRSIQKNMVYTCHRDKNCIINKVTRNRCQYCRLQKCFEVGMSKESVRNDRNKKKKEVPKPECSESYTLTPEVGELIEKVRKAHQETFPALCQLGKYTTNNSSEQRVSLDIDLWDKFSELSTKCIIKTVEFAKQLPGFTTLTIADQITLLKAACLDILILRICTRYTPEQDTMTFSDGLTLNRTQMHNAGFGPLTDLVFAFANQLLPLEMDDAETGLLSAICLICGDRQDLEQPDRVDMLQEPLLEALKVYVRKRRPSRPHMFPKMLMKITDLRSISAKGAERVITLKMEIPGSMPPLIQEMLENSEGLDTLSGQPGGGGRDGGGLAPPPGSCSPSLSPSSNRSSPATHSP
Chain of Aryl hydrocarbon receptor (Homo sapiens) (P35869 whole entry, looked up): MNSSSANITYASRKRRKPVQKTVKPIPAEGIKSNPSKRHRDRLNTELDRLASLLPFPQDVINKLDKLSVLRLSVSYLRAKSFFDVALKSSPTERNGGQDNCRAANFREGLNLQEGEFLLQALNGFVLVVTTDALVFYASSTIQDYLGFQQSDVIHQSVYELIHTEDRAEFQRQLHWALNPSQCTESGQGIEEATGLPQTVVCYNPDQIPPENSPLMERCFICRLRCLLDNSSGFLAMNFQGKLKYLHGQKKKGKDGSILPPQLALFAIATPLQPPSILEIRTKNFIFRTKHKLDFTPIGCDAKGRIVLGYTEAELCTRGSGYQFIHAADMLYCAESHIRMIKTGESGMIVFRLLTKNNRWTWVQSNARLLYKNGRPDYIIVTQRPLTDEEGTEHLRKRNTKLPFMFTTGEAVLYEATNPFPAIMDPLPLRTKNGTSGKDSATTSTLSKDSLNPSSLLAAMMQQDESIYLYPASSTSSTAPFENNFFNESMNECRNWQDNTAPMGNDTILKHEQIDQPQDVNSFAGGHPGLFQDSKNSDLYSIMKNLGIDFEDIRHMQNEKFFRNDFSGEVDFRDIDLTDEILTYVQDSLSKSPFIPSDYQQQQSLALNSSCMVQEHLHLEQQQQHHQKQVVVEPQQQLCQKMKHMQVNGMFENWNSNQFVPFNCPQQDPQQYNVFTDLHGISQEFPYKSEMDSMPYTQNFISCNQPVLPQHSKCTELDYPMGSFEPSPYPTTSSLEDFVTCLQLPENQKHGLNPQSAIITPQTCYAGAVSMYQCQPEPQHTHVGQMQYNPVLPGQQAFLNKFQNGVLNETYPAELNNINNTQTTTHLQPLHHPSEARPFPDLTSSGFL

Consider `COP(=S)(OC)Oc1c(Cl)cc(C)cc1Cl`, for which the outcome in [1], in [2], in [3], in assay [4], in [5] and in [6] was inactive. Besides, the result in [7], in assay [8], in assay [9] and in assay [10] was inactive.

`BrCCBr`: the compound was classed as inactive in assay [1], in [2], in [3], in assay [4], in assay [5] and in [6]. Further, the result in [7], in [8], in [9] and in [10] was inactive.

For `c1cc[c]([Hg][c]2ccccc2)cc1`, the call in assay [1], in assay [2], in assay [3], in [4], in assay [5] and in assay [6] was inactive. Also, the outcome in assay [7], in [8] and in assay [10] was inactive. The AC50 in assay [9] is 26.4 µM (active).

In the case of `CCOP(=S)(OCC)Oc1ccc(S(C)=O)cc1` (configuration not stated), the AC50 in assay [1] was 32.5 µM (active). Moreover, the outcome in assay [2], in assay [3], in [4], in assay [5], in [6] and in assay [7] was inactive. The compound was classed as inactive in assay [8], in [9] and in [10].

Consider `CCCCC(CC)CO[N+](=O)[O-]` (configuration not stated), for which the call in assay [1], in assay [2], in assay [3], in [4], in [6] and in assay [7] was inactive. Further, the outcome in assay [8], in assay [9] and in [10] was inactive. For the same compound, the AC50 in assay [5] is 99.5 µM (active).

As to `C1CCC(NC2CCCCC2)CC1`, the call in assay [1], in assay [2], in assay [3], in assay [4], in assay [5] and in assay [6] was inactive. Moreover, the result in [7], in assay [8], in [9] and in [10] was inactive.

Turning to `O=C1C(Cl)=C(Cl)C(=O)c2ccccc21`, in [1], the AC50 was 1.86 µM (active). Besides, the call in assay [2], in assay [3], in [4], in assay [5], in assay [6] and in [7] was inactive. Further, the result in [8], in assay [9] and in assay [10] was inactive.

As for `O=C1C2(Cl)C3(Cl)C4(Cl)C(Cl)(Cl)C5(Cl)C3(Cl)C1(Cl)C5(Cl)C24Cl` (configuration not stated), the outcome in assay [1], in assay [2], in assay [3], in [4], in assay [6] and in assay [7] was inactive. The outcome in assay [8] and in [10] was inactive. The AC50 in [2] is 3.57 µM (active) and 3.03 µM (active); in assay [3], 18.4 µM (active); in [6], 11.1 µM (active); in assay [7] it was 5.67 µM (active) and 5.25 µM (active).

In the case of `COC(=O)c1sccc1S(=O)(=O)NC(=O)Nc1nc(C)nc(OC)n1`, the compound was classed as inactive in assay [1], in assay [2], in assay [3], in assay [4], in assay [5] and in assay [6]. In addition, the result in [7], in assay [8], in [9] and in [10] was inactive.

Take `CCC(=O)C(CC(C)N(C)C)(c1ccccc1)c1ccccc1` (configuration not stated): the call in assay [1], in assay [2], in [3], in assay [4], in assay [5] and in [6] was inactive. The result in [8], in assay [9] and in assay [10] was inactive. Also, in assay [7], the AC50 is 48.8 µM (active).

As to `O=C/C=C/c1ccccc1`, the compound was classed as inactive in [1], in [2], in assay [3], in assay [4], in assay [5] and in [6]. Also, the outcome in assay [7], in assay [8], in [9] and in assay [10] was inactive.

Consider `COP(=S)(OC)Oc1ccc(Sc2ccc(OP(=S)(OC)OC)cc2)cc1`, for which the compound was classed as inactive in assay [1], in assay [2], in [3], in assay [5], in assay [6] and in assay [7]. Besides, the result in assay [8] and in assay [10] was inactive. For the same compound, the AC50 in [4] is 6.58 µM (active); in [9], 29.8 µM (active).

On to `COC(=O)Cc1ccccc1`, for which the compound was classed as inactive in assay [1], in assay [2], in assay [3], in [4], in [5] and in [6]. For the same compound, the outcome in assay [7], in assay [8], in assay [9] and in assay [10] was inactive.

With `CC(C)(c1ccc(OCC2CO2)cc1)c1ccc(OCC2CO2)cc1` (configuration not stated), the compound was called inactive in assay [1], in [3], in assay [4], in assay [5], in assay [6] and in assay [8]. Further, the compound was classed as inactive in assay [10]. Further, the AC50 in assay [2] is 53.9 µM (active); in assay [7], 52.4 µM (active).

Take `CCCCCCCCc1ccc(O)cc1`: the result in assay [1], in [2], in assay [3], in [4], in [6] and in assay [7] was inactive. Besides, the result in assay [8], in assay [9] and in assay [10] was inactive. Moreover, in assay [2], the AC50 was 18.7 µM (active).

As for `N#CN=C(N)N`, the call in assay [1], in [2], in assay [3], in assay [4], in [6] and in assay [7] was inactive. The call in assay [8], in assay [9] and in assay [10] was inactive.

On to `CCC(C)c1cccc(C(C)CC)c1O` (configuration not stated), for which the outcome in assay [1], in [2], in assay [3], in assay [4], in assay [6] and in [7] was inactive. Also, the compound was called inactive in [8], in [9] and in assay [10].

For `Nc1ccc(Cl)cc1C(=O)c1ccccc1`, the compound was classed as inactive in [1], in assay [2], in assay [3], in assay [4], in assay [6] and in [7]. In addition, the result in assay [8] and in [10] was inactive. Besides, the AC50 in [9] was 26.3 µM (active).

With `COP(=S)(OC)Oc1ccc(S(=O)(=O)N(C)C)cc1`, the result in assay [1], in assay [2], in [3], in assay [4], in assay [6] and in assay [7] was inactive. In addition, the compound was called inactive in assay [8], in assay [9] and in [10].

On to `ClC1=C(Cl)[C@]2(Cl)[C@H]3[C@H]([C@H]4C=C[C@H]3C4)[C@@]1(Cl)C2(Cl)Cl`, for which the compound was called inactive in assay [1], in [2], in [3], in assay [4], in assay [6] and in assay [7]. Also, the compound was classed as inactive in assay [8], in [9] and in assay [10].

Consider `O=C(Cl)c1ccc(Cl)cc1`, for which the compound was called inactive in assay [1], in [2], in assay [3], in assay [4], in assay [5] and in assay [6]. For the same compound, the outcome in assay [7], in assay [8] and in assay [10] was inactive.

With `CC(C)(C)c1cc(O)ccc1O`, the AC50 in assay [1] was 1.85 µM (active); in [2] it was 66.7 µM (active); in [4], 19.8 µM (active); in [6] it was 66.5 µM (active). The compound was classed as inactive in assay [3], in assay [5], in [7], in [8] and in [10].

For `CCc1ccccc1C`, the call in assay [1], in assay [2], in assay [3], in assay [4], in assay [6] and in [7] was inactive. The call in assay [8], in assay [9] and in assay [10] was inactive.

Regarding `Nc1ccc(-c2ccc(N)c(Cl)c2)cc1Cl`, the AC50 in assay [1] was 6.23 µM (active). For the same compound, the compound was called inactive in assay [2], in assay [3], in assay [4], in assay [6], in [7] and in [8]. Also, the outcome in assay [9] and in [10] was inactive.

The AC50 is the concentration at which the activity in the assay is half-maximal.
